Data from PubChem BioAssay (Tox21).
Inconclusive results are not listed. Entries that show only a call come without a potency. Activity calls are given as the source filed them. Calls come from the whole dose curve; as a rule, active = well fitted activation curve with a large enough effect in the repeat runs; inconclusive = weak or mixed curves; inactive = flat fitted curve, though single readings scatter.

Experiment: A CellTox Green Cytotoxicity Assay to monitor cytotoxicity in HEK293 cells - 8 hour (AID 1224884); note: nearly all actives have a fitted effect of over 35% in size
Details: CellTox Green fluorescence; series mostly up to 76.8 µM
Text: National Center for Advancing Translational Sciences [NCATS]
NIH Chemical Genomics Center [NCGC]
U.S. Environmental Protection Agency [EPA]
National Institutes of Environmental Health Sciences [NIEHS]
National Toxicology Program [NTP]
Cell-based models are critical for drug discovery. Determining the natural cytotoxic effects resulting from test compounds is an essential research activity. A CellTox Green Cytotoxicity Assay to monitor cytotoxicity in real time of continues cell culture during 40 hours of the compound treatment was used to screen Tox21 10K library compounds in Hek293 cells. CellTox Green Cytotoxicity Assay is a nonlytic, homogeneous, biofluorescent method to measure cytotoxicity in cell culture after experimental manipulation. The assay system uses a proprietary asymmetric cyanine dye that is excluded from viable cells but preferentially stains the dead cell's DNA. […] Viable cells produce no appreciable increases in fluorescence. Therefore, the fluorescence signal produced by the binding interaction with dead cell DNA is proportional to cytotoxicity.
The mixture of Hek293 cell suspension and reagents were dispensed at 600cells/6 ul/well in 1536-well tissue culture treated black solid bottom plates using a Multidrop dispenser. After the assay plates were incubated at a 37 C/5% CO2 incubator for 5 hours, 23 nL of compounds dissolved in DMSO, positive and negative controls was transferred to the assay plate by a pintool work station. The plates were incubated at 37 C for 40 hours. The fluorescence intensity were measured at 0h, 8h, 16h, 24h, 32h and 40h time points using ViewLux plate reader during compound treatment.
Potency is the fitted concentration of half-maximal effect.

| SMILES | Potency | cytotoxicity increase |
| --- | --- | --- |
| CCc1cc(C2=C(C(=O)O)N(c3ccccc3C(F)(F)F)S(=O)(=O)c3ccccc32)cc2c1OCO2 | inactive | – |
| C=CC(=O)OCCOc1ccccc1 | inactive | – |
| O[C@@H](COc1cccc2ncccc12)CN1CCN(C2c3ccccc3[C@@H]3[C@H](c4ccccc42)C3(F)F)CC1 (stereo not given in full) | inactive | – |
| CCN(CC)CCNc1ccc(CNC=O)c2sc3ccc(OC)cc3c(=O)c12 | inactive | – |
| NC(=O)C(c1ccccc1)(c1ccccc1)[C@@H]1CCN(CCc2ccc3c(c2)CCO3)C1 | 21.3 µM (active) | – |
| CCN(CC)c1ccc(C(=C2C=CC(=[N+](CC)CC)C=C2)c2cc(S(=O)(=O)O)ccc2S(=O)(=O)[O-])cc1 | inactive | – |
| COc1cc(Cl)ccc1Oc1ccc(Cl)cc1Cl | inactive | – |
| C[C@@H]1C[C@H]2[C@@H]3CCC4=CC(=O)C=C[C@]4(C)[C@@]3(F)[C@@H](O)C[C@]2(C)[C@@]1(O)C(=O)COC(=O)c1ccncc1 | inactive | – |
| OCCNCc1ccccc1 | inactive | – |
| CCCCC(CC)COC(=O)CCCCCCCCC(=O)OCC(CC)CCCC (stereo not given) | inactive | – |
| COc1ccc(C)cc1[N+](=O)[O-] | inactive | – |
| CCOC(=O)C(O)c1ccccc1 (stereo not given) | inactive | – |
| C=C(C)C(=O)OCC | inactive | – |
| OCCN1CCN(CCCN2c3ccccc3C=Cc3ccccc32)CC1 | inactive | – |
| S=C([S-])NCCNC(=S)[S-].[Mn+2] | inactive | – |
| CC(=O)c1ccc2c(c1)N(CCCN1CCC(CCO)CC1)c1ccccc1S2 | inactive | – |
| CC(=O)[O][Al] | inactive | – |
| CC(=O)c1cccc([N+](=O)[O-])c1 | inactive | – |
| CCc1c(C(=O)NN2CCCCC2)nn(-c2ccc(Cl)cc2Cl)c1-c1ccc(Br)cc1 | inactive | – |
| O=C1CCCCCCCCCCCC(=O)OCCO1 | inactive | – |

| SMILES | Potency | cytotoxicity increase |
| --- | --- | --- |
| NS(=O)(=O)c1ccc(N2CCCCS2(=O)=O)cc1 | inactive | – |
| C[N+](C)(C)CCOC(=O)CCC(=O)OCC[N+](C)(C)C | inactive | – |
| O=C1c2ccccc2S(=O)(=O)N1CCCCN1CCN(c2ncccn2)CC1 | inactive | – |
| CCCn1cnc2c1c(=O)n(CCCCC(C)=O)c(=O)n2C | inactive | – |
| c1ccc(C(O[C@H]2CCCN(CCc3ccc4c(c3)OCO4)C2)c2ccccc2)cc1 | inactive | – |
| CCOC(=O)NCCOc1ccc(Oc2ccccc2)cc1 | inactive | – |
| COc1ccc(C(=O)c2ccc(OC)cc2O)c(O)c1 | inactive | – |
| C=C(C)C(=O)OCCO | inactive | – |
| O=C(Cl)c1cc(C(=O)Cl)cc(C(=O)Cl)c1 | inactive | – |
| C=CC1CC2C=CC1C2 (stereo not given) | inactive | – |
| CCCCOC(=O)CCCCCCCC(=O)OCCCC | inactive | – |
| CCOC(=O)C1=C[C@]2(CC)CCCN3CCc4c(n1c1ccccc41)[C@@H]32 | inactive | – |
| CCCCCCCCO[C@@H]1O[C@H](CO)[C@@H](O)[C@H](O)[C@H]1O | inactive | – |
| CCCCCCOC(=O)NC(=N)c1ccc(NCc2nc3cc(C(=O)N(CCC(=O)OCC)c4ccccn4)ccc3n2C)cc1 | inactive | – |
| CN1CCC(N(Cc2cccs2)c2ccccc2)CC1 | 19 µM (active) | – |
| Nc1ccc(S(=O)(=O)Nc2ccccc2)cc1 | inactive | – |
| C/C=C/C(=O)CC | – | 1.29% [at 15.8 µM] (inactive) |
| CCC(C)(C)CC | inactive | – |
| CCCCC/C=C\C/C=C\CCCCCCCC(=O)NC(C)c1ccccc1 (stereo not given) | inactive | – |
| CCCCCCCCCCCCN1CCCCCC1=O | inactive | – |
